Laboratory results reported in the supplement of paper PMC8728848.
This is one part of a sample in which the strongest signals are shown more often than they occur.

How the values were obtained:
Assay in all cases: glycan array binding signal (z-score within array); higher = stronger binding
Details in all cases: glycan notation: IUPAC condensed, linker removed
[1] = biological target: Gal(b1-4)GlcNAc(b1-3)Gal(b1-3)GalNAc
In short: (§1)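 Columns mapping to the same glycan were averaged after glycan names were converted to IUPAC-condensed notation. The data come from 3228 arrays in the Consortium for Functional Glycomics database, limited to those with an available protein sequence. Binding is reported as a within-array Z-score averaged across arrays of one protein sequence and across linkers.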

[2] = biological target: Gal(b1-4)GlcNAc(b1-3)Gal(b1-4)Glc
In short: as §1

[3] = biological target: Gal(b1-4)GlcNAc(b1-3)Gal(b1-4)GlcNAc(b1-3)Gal(b1-4)GlcNAc(b1-3)Gal(b1-4)GlcNAc(b1-3)Gal(b1-4)GlcNAc(b1-2)[Gal(b1-4)GlcNAc(b1-3)Gal(b1-4)GlcNAc(b1-3)Gal(b1-4)GlcNAc(b1-3)Gal(b1-4)GlcNAc(b1-3)Gal(b1-4)GlcNAc(b1-6)]Man(a1-6)[Gal(b1-4)GlcNAc(b1-3)Gal(b1-4)GlcNAc(b1-3)Gal(b1-4)GlcNAc(b1-3)Gal(b1-4)GlcNAc(b1-3)Gal(b1-4)GlcNAc(b1-2)Man(a1-3)]Man(b1-4)GlcNAc(b1-4)[Fuc(a1-6)]GlcNAc
In short: as §1

[4] = biological target: Gal(b1-4)GlcNAc(b1-6)[Gal(b1-4)GlcNAc(b1-3)]GalNAc
In short: as §1

[5] = biological target: Gal6S(b1-4)Glc6S
In short: as §1

[6] = biological target: GalNAc(b1-3)Gal(a1-4)Gal(b1-4)GlcNAc(b1-3)Gal(b1-4)Glc
In short: as §1

[7] = biological target: GalNAc(b1-4)GlcNAc(b1-2)Man(a1-3)[GalNAc(b1-4)GlcNAc(b1-2)Man(a1-6)]Man(b1-4)GlcNAc(b1-4)GlcNAc
In short: as §1

[8] = biological target: Glc(b1-4)Glc
In short: as §1

[9] = biological target: GlcNAc(a1-4)Gal(b1-4)GlcNAc(b1-3)Gal(b1-4)[Fuc(a1-3)]GlcNAc(b1-3)Gal(b1-4)[Fuc(a1-3)]GlcNAc
In short: as §1

[10] = biological target: GlcNAc(b1-2)[GlcNAc(b1-4)]Man(a1-3)[GlcNAc(b1-4)][GlcNAc(b1-2)[GlcNAc(b1-6)]Man(a1-6)]Man(b1-4)GlcNAc(b1-4)GlcNAc
In short: as §1

[11] = biological target: GlcNAc(b1-3)Gal(b1-4)GlcNAc(b1-3)Gal(b1-4)GlcNAc(b1-3)GalNAc
In short: as §1

[12] = biological target: Neu5Ac(a2-3)Gal(b1-3)GalNAc(b1-3)Gal(a1-4)Gal(b1-4)Glc
In short: as §1

[13] = biological target: Neu5Ac(a2-3)Gal(b1-3)GlcNAc(b1-3)GalNAc
In short: as §1

[14] = biological target: Neu5Ac(a2-3)Gal(b1-4)GlcNAc(b1-2)[Neu5Ac(a2-3)Gal(b1-4)GlcNAc(b1-6)]Man(a1-6)[Neu5Ac(a2-3)Gal(b1-4)GlcNAc(b1-2)Man(a1-3)]Man(b1-4)GlcNAc(b1-4)GlcNAc
In short: as §1

[15] = biological target: Neu5Ac(a2-3)Gal(b1-4)GlcNAc(b1-3)Gal(b1-4)GlcNAc(b1-3)Gal(b1-4)GlcNAc(b1-2)Man(a1-3)[Neu5Ac(a2-3)Gal(b1-4)GlcNAc(b1-3)Gal(b1-4)GlcNAc(b1-3)Gal(b1-4)GlcNAc(b1-2)Man(a1-6)]GalNAc
In short: as §1

[16] = biological target: Neu5Ac(a2-3)[GalNAc(b1-4)]Gal(b1-4)Glc
In short: as §1

[17] = biological target: Neu5Ac(a2-6)Gal(b1-4)GlcNAc(b1-2)Man(a1-3)[Man(a1-6)]Man(b1-4)GlcNAc(b1-4)GlcNAc
In short: as §1

[18] = biological target: Neu5Ac(a2-6)Gal(b1-4)GlcNAc(b1-2)Man(a1-3)[Neu5Ac(a2-3)Gal(b1-4)GlcNAc(b1-2)Man(a1-6)]Man(b1-4)GlcNAc(b1-4)GlcNAc
In short: as §1

[19] = biological target: Neu5Ac(a2-6)Gal(b1-4)GlcNAc(b1-2)[Neu5Ac(a2-6)Gal(b1-4)GlcNAc(b1-4)]Man(a1-3)[GlcNAc(b1-4)][Neu5Ac(a2-6)Gal(b1-4)GlcNAc(b1-2)[Neu5Ac(a2-6)Gal(b1-4)GlcNAc(b1-6)]Man(a1-6)]Man(b1-4)GlcNAc(b1-4)GlcNAc
In short: as §1

[20] = biological target: Neu5Ac(a2-6)Gal(b1-4)GlcNAc(b1-3)Gal(b1-4)GlcNAc(b1-3)GalNAc
In short: as §1

[21] = biological target: Neu5Ac(a2-6)Gal(b1-4)GlcNAc(b1-6)[Gal(b1-3)GlcNAc(b1-3)]Gal(b1-4)Glc
In short: as §1

[22] = biological target: Neu5Ac(a2-6)Gal(b1-4)GlcNAc(b1-6)[Gal(b1-3)]GalNAc
In short: as §1

[23] = biological target: Neu5Ac(a2-8)Neu5Ac(a2-8)Neu5Ac(a2-8)Neu5Ac(a2-3)[GalNAc(b1-4)]Gal(b1-4)Glc
In short: as §1

[24] = biological target: Neu5Gc(a2-8)Neu5Gc(a2-3)Gal(b1-4)GlcNAc
In short: as §1

B1: PX14343C-bfa-541-26-541 (Bacteroides fragilis) (protein)
chain: KAPLDEIADDSFWSDETLVKYYVNDLYSEISVDGLQLQENRSDNSVSAQRDKYRASWFKFNYDMVSASDPQDDDVWEDYYVKVRKCNRFFERIGTSTIEESEKSRLTGEVHFLRAMFYFEMVKRYGGVILLDKVLTMEDNWEIPRSSEKECYDFILEDLKKATEMLPASYGSREKGRATKGAAYALKSRVELYDKRYEDVIKSCAEVYKLGYELVDGTTPEKYRSIWWTTNKDNKEIIFDVQYKSPDVYNNMMVCNMVTYINDKYGDRGWGGLGPTQELIDAFEMADGTPATQYSQAPADQVFDINTCGIYEGREPRFYANIVFHGSQIFFNADKGAVTVDRYLMDTPDKGDGSLTGYNVWKWIDYDNYNYPYAGAGSPDFSTNWIILRYAEIYLNDAEARLETGDVEGARKAVNMIRQRVGLPDLTESDPEKLRELIRKERRIEFAFEEQRFYDVRRWKIGPETQTTLHGVRFVSPTEFKVTKTDIRTWNDRLYLTPVPHDEIVRSSVLKQNLGY
glycan array binding signal (z-score) [1]: -0.401
glycan array binding signal (z-score) [2]: 0.261
glycan array binding signal (z-score) [3]: 0.758
glycan array binding signal (z-score) [4]: 0.249
glycan array binding signal (z-score) [5]: 1.46
glycan array binding signal (z-score) [6]: -0.667
glycan array binding signal (z-score) [7]: 3.4
glycan array binding signal (z-score) [8]: -0.686
glycan array binding signal (z-score) [9]: 1.91
glycan array binding signal (z-score) [10]: 0.147
glycan array binding signal (z-score) [11]: -0.553
glycan array binding signal (z-score) [12]: 0.978
glycan array binding signal (z-score) [13]: 0.246
glycan array binding signal (z-score) [14]: 0.43
glycan array binding signal (z-score) [15]: 5.05
glycan array binding signal (z-score) [16]: 3.41
glycan array binding signal (z-score) [17]: 3.29
glycan array binding signal (z-score) [18]: 0.23
glycan array binding signal (z-score) [19]: -0.339
glycan array binding signal (z-score) [20]: -0.036
glycan array binding signal (z-score) [21]: 5.89
glycan array binding signal (z-score) [22]: -0.647
glycan array binding signal (z-score) [23]: 1.9
glycan array binding signal (z-score) [24]: -0.342
